Assay outcomes (PubChem BioAssay)
GPR151 activ = activators of human GPR151, primary screen, cell-based, PathHunter beta-arrestin, luminescence | G-protein coupled receptor 151 (Homo sapiens), Q8TDV0 | PathHunter beta-arrestin GPR151 cells | activation, % at 11.2 µM | 650,000 compounds, 1% hits | AID 1508602, 2020; in the data active = activation above about 4.9%;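 also: 0% = median of compound wells and 100% = cells with positive control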
Target sequence (Q8TDV0 whole entry, looked up): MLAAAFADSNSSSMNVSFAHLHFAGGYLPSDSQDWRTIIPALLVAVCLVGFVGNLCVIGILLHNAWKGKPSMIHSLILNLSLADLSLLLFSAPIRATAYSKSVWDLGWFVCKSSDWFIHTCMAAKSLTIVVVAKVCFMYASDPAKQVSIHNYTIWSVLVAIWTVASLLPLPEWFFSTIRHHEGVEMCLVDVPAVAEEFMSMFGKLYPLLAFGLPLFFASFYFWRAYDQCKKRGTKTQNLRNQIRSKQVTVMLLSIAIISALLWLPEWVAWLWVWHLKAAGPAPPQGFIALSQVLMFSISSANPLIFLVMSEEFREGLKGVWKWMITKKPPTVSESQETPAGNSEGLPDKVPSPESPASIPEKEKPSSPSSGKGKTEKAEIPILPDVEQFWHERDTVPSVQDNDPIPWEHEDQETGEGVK
FBW7 activator = FBW7 E3 ligase activators, primary screen, biochemical, AlphaScreen, human | F-box/WD repeat-containing protein 7 (Homo sapiens), Q969H0 | AlphaScreen FBW7–phospho-cyclin E peptide binding, activator screen | normalized activity (activation), % at 26.1 µM | 650,000 compounds, 0.13% hits | AID 1259310, 2017; in the data active = normalized activity above about 1.9%;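 also: purified mutant Fbw7 with reduced substrate affinity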
MITF primary = MITF inhibitors, primary screen, biochemical, AlphaScreen, human; Microphthalmia-associated transcription factor (Homo sapiens), O75030; AlphaScreen MITF homodimerization, bead proximity signal; inhibition, % at 2.6 µM; 650,000 compounds, 0.91% hits; in the data active = inhibition above about 50%;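 also: 0% = vehicle wells with protein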
TEAD-YAP inh = TEAD-YAP interaction inhibition, primary screen, TEAD-YAP interaction inhibitor project, luminescence, HEK-TIYL cells; TEAD-Gal4/YAP UAS-luciferase luminescence; 640,000 compounds, 1.4% hits; inhibition, % at 9.12 µM; AID 1259422, 2018; in the data active = inhibition above about 32%;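 also: 0% = median of test compound wells and 100% = reference inhibitor wells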
* hit, by the source's call; ! = a repeat was not active. Sampled rows, rich in hits. Any-hit rate of the full collection: about 3.4%.

SMILES	GPR151 activ	FBW7 activator	MITF primary	TEAD-YAP inh
CCC(C)(C)NC(=O)C1CCN(S(=O)(=O)c2ccc(C)cc2)CC1	1	0	-2	74*
CCn1c(C)nc2cc(-c3nc4n(n3)Cc3ccccc3-4)ccc21	-12	0	-12	103*
COc1ccc(Cl)cc1NC(=O)c1cc(C(=O)O)ccc1C(=O)O	2	1	20	14
COc1ccc(/C=N/Nc2ccc(S(=O)(=O)O)cc2)cc1	-1	-1	-2	3
CC1Cc2ccccc2N1S(=O)(=O)c1ccc2c(c1)n(C)c(=O)c(=O)n2C (configuration not stated)	1	0	0	5
Cc1ccc(-c2nc3ccccc3s2)cc1N	-10	0	1	54*
O=C(Nc1cccc(-c2nc3ccccc3[nH]2)c1)c1cccc2nccnc12	2	0	1	34*
CCC(c1nnnn1Cc1ccc(F)cc1)N1CCN(Cc2ccccc2)CC1 (configuration not stated)	-1	0	-13	4
O=C(Nc1ccncc1)c1ccc(COc2ccccc2Cl)cc1	-4	1	16	60*
Cc1ccccc1C1(CC(=O)N2CCCC(C(N)=O)C2)CC(=O)N(Cc2ccncc2)C1=O (configuration not stated)	-1	0	-3	0
O=C(O)C1Nc2c(C(=O)N3CCOCC3)cccc2C2C=CCC12 (configuration not stated)	1	-1	58*	0
Clc1cnc(Nc2ccc(-n3cnc(N4CCOCC4)n3)cc2)nc1-c1ccno1	-1	1	4	9
O=C1ON=C(c2ccc(Cl)cc2)/C1=C\c1ccc2c(c1)OCO2	0	0	77*	2
O=C(Cc1ccccc1)OCc1ccc(-c2ccc(Br)cc2)o1	-2	0	-11	-17
COc1cccc(NC(=O)N2CCC3(CC2)NCCc2c3[nH]c3ccc(Cl)cc23)c1	0	0	15	48*
COc1cc(Nc2nc3ncnc(NCc4nc5ccccc5[nH]4)c3[nH]2)cc(OC)c1OC	0	0	8	1
O=C1c2c(O)ccc(O)c2C(=O)c2c(NCCNCCO)ccc(NCCNCCO)c21	-2	-1	52*!	55*
Cc1c(Cc2ccccc2)c(N2CCN(C3CCCCC3)CC2)n2c(nc3ccccc32)c1C#N	0	0	14	-3
N#Cc1ccc(Oc2ccc(N3C(=O)C4C5C=CC(C5)C4C3=O)cc2)cc1C#N (configuration not stated)	0	2	19	40*
CN1C(=O)C(=Cc2ccc(OCc3cccc(C(=O)O)c3)cc2)C(=O)N(C)C1=O	-9	0	0	43*
NNC(=O)C(Cc1ccc(O)cc1)NC(=O)C(CO)NC(=O)OCc1ccccc1 (configuration not stated)	-1	2.1*	9	13
Cc1ccc(S(=O)(=O)Nc2cccc(C(=O)NCc3cccnc3)c2)cc1	0	0	17	58*
Cc1nc2c3ccccc3nc(SCC(=O)Nc3ccc(Br)cc3)n2n1	0	0	5	4
COc1c(C)cc(C(=O)C2CCCN(S(=O)(=O)c3cccs3)C2)cc1C (configuration not stated)	0	0	-4	52*
Cc1cc(C)cc(Oc2c(C(F)(F)F)oc3c(CN4CCCC4)c(O)ccc3c2=O)c1	1	0	6	13
SMILES	GPR151 activ	FBW7 activator	MITF primary	TEAD-YAP inh
Cc1ccc(C(=O)CCC(=O)Nc2cc(C)[nH]n2)cc1	2	0	8	21
COc1ccc(C(=O)Nc2ccc(-c3nc4ccccc4[nH]3)cc2)cc1OC	1	0	-6	3
Cc1cc(NC(=O)CCCC(=O)c2ccccc2)n[nH]1	3	0	9	47*
CC1CCCN(c2ncnc3ccc([N+](=O)[O-])cc23)C1 (configuration not stated)	1	0	1	35*
Cc1ccc(S(=O)(=O)NCC(=O)NCC(=O)N/N=C/c2cccc([N+](=O)[O-])c2)cc1	0	0	-14	9
O=C(/C=C/c1ccc(Br)cc1)Nc1cnc2ccccc2c1	0	0	5	-23
Fc1cc(-c2nc(Nc3cccc(Cn4ccnc4)c3)ncc2F)cc(N2CCOCC2)c1	-2	0	-2	94*
NC(=O)c1ccccc1Nc1cc(NC(=O)Cc2ccc(F)cc2)ncc1Cl	1	0	8	81*
Cc1ccc(N2C(=O)CC(c3ccccc3)C3=C2CC(C)(C)CC3=O)cc1 (configuration not stated)	-2	0	11	11
CC(C)(C)c1csc(CN2CCN(CC(=O)NC3CCCCC3)CC2)n1	1	0	26	1
CCCCC(=O)NCCNc1nc(C)nc2sc3c(c12)CCCC3	1	0	10	33*
O=C(/C=C/c1ccc2c(c1)OCO2)N1CCN(c2ncccn2)CC1	2	0	0	-2
COc1cccc(-n2c(-c3ccc(F)cc3)n[nH]c2=S)c1	-1	0	-19	-16
COc1ccc(C(=O)Nc2cc(Nc3ccccc3C(N)=O)ccn2)cc1	0	0	1	37*
CCOc1ccc(Nc2nc(-c3cc(OC)c(OC)c(OC)c3)nc3ccccc23)cc1	0	0	1	40*
CC(=O)c1ccc(NC(=O)c2cc(Cl)ccc2Cl)cc1	-1	0	3	-15
CCC1CCCCN1C(=O)c1cc(COc2ccc3ncccc3c2)on1 (configuration not stated)	0	1	6	49*
Cc1ccnc(NC(c2cccc(O)c2)c2ccc3ccc(C)nc3c2O)c1 (configuration not stated)	0	0	5	13
COc1ccccc1NC(=O)CN(C)S(=O)(=O)c1ccccc1	0	0	-30	1
C=C1c2ccc(C)cc2NC(=O)N1CC	0	0	-17	7
CCn1c(SCC(=O)Nc2ccc(C)c(Cl)c2)nc2c1c(=O)n(C)c(=O)n2C	1	1.9*	10	3
O=C(Nc1ccccc1Cl)c1cc([N+](=O)[O-])ccc1Cl	2	0	4	36*
O=C(O)c1ccc(Nc2ccc(Cl)cc2)nc1	-5	0	0	0
Cc1nc2nc[nH]n2c(=O)c1[N+](=O)[O-]	-1	0	8	2
COc1cccc2c1N[C@@H](c1ccc(C(=O)O)cc1)[C@H]1CC=C[C@@H]21	0	-1	63*	-4
SMILES	GPR151 activ	FBW7 activator	MITF primary	TEAD-YAP inh
Cc1cnc(Nc2ccncc2)cc1Nc1ccccc1C(N)=O	0	0	1	-1
Nc1nc(Nc2ccc(Oc3ccccc3)cc2)cc(-c2ccccc2)n1	4	0	8	44*
O=C1c2ccccc2S(=O)(=O)N1Cc1nc(-c2ccc(F)cc2)no1	1	0	13	-3
O=S(=O)(c1ccc(Cl)cc1)N1CCN(Cc2ccc(O)c3ncccc23)CC1	2	-1	4	66*
COc1cccc(-c2noc(C3CCCN(C(=O)c4c(OC)cccc4OC)C3)n2)c1 (configuration not stated)	-1	0	10	63*
NC(=O)CSc1nnc(-c2ccncc2)n1-c1cccc(C(F)(F)F)c1	-1	2.6*	-7	-8
O=c1[nH]c(=O)n(-c2ccccc2Cl)c(O)c1/C=C1\C=CC=N1	-1	0	11	61*
CCOc1ccc(C(NC(C)=O)c2cc(Cl)c3cccnc3c2O)cc1 (configuration not stated)	1	-1	3	9
